# Test results reported in paper PMC5540273 (PLoS ONE, 2017).
# Assays:
# Settings in all cases: concentration: 1 μM, replicates: in singlicate; n = 1
# [1] = test system: TTK
# [2] = test system: TXK
# [3] = test system: TYK2(JH1domain-catalytic)
# [4] = test system: TYK2(JH2domain-pseudokinase)
# [5] = test system: TYRO3
# [6] = test system: ULK1
# [7] = test system: ULK2
# [8] = test system: ULK3
# [9] = test system: T1, VEGFR2
# T1 construct: gene KDR
# [10] = test system: T2, VPS34
# T2 construct: gene PIK3C3
# [11] = test system: VRK2
# [12] = test system: WEE1
# [13] = test system: WEE2
# [14] = test system: WNK1
# [15] = test system: WNK2
# [16] = test system: WNK3
# [17] = test system: WNK4
# [18] = test system: T3, YANK1
# T3 construct: gene STK32A
# [19] = test system: T4, YANK2
# T4 construct: gene STK32B
# [20] = test system: T5, YANK3
# T5 construct: gene STK32C
# 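Note: KINOMEscan kinase panel screen.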
SMILES,%Inh [1],%Inh [2],%Inh [3],%Inh [4],%Inh [5],%Inh [6],%Inh [7],%Inh [8],%Inh [9],%Inh [10],%Inh [11],%Inh [12],%Inh [13],%Inh [14],%Inh [15],%Inh [16],%Inh [17],%Inh [18],%Inh [19],%Inh [20]
COc1ccccc1CNC(=O)c1cc(C(=O)c2ccccc2C)c[nH]1 [GSK364507],0%,27%,5%,21%,15%,4%,0%,9%,0%,1%,0%,9%,12%,10%,12%,25%,32%,10%,0%,23%
Clc1cc(Cl)cc(Nc2ccnc(Nc3cc(Cl)cc(Cl)c3)n2)c1 [GSK175726],0%,0%,0%,0%,0%,0%,0%,0%,12%,0%,6%,6%,0%,0%,0%,22%,32%,0%,0%,14%
Cc1c(Cn2ccn3c(=O)cc(N4CCOCC4)nc23)cccc1C(F)(F)F [GSK2289044],1%,0%,0%,0%,0%,7%,0%,0%,1%,95.1%,0%,0%,0%,0%,0%,14%,0%,9%,1%,31%
Cc1c(O)cccc1Nc1ccnc2ccc(C(F)(F)F)cc12.Cl [GW466413],0%,25%,9%,14%,3%,2%,0%,0%,0%,0%,26%,0%,0%,23%,17%,21%,1%,0%,10%,15%
COc1ccc(CNC(=O)NC2CCN(c3ccnc(Nc4cc(OC)c(OC)c(OC)c4)n3)C2)cc1 (stereo not shown) [GSK1379748],0%,8%,48%,31%,0%,0%,0%,86%,4%,7%,14%,5%,0%,7%,30%,30%,52%,0%,0%,0%
CC(C)(C)c1ccc(C(=O)Nc2cn3cc(-c4cccnc4)ccc3n2)cc1,9%,18%,0%,19%,11%,0%,14%,33%,0%,12%,0%,0%,0%,0%,36%,0%,26%,3%,0%,20%
CC(C)(C)c1ccc(C(=O)Nc2cn3cc(Cl)ccc3n2)cc1,0%,0%,0%,0%,9%,0%,0%,10%,12%,13%,0%,0%,0%,0%,0%,0%,0%,0%,0%,3%
COc1cc2ncn(-c3cc(OCC4CCCO4)c(C(N)=O)s3)c2cc1OC (stereo not shown) [GSK204607],0%,9%,15%,31%,0%,0%,0%,0%,8%,0%,19%,9%,3%,0%,8%,12%,35%,9%,0%,0%
CCn1c(-c2cccnc2O)nc2cnccc21 [SB-736715],0%,0%,0%,0%,0%,0%,0%,0%,0%,0%,77%,0%,84%,0%,24%,0%,0%,0%,0%,0%
Cc1cccc(-c2nc(C)cc(Nc3ccncc3)n2)n1 [GSK257997],0%,0%,0%,15%,21%,0%,0%,6%,0%,11%,0%,9%,2%,6%,6%,6%,0%,10%,0%,5%
Cl.NC(=O)c1cccc(Nc2nccc(Nc3ccc(Oc4cccc(Cl)c4)c(Cl)c3)n2)c1 [GW659008],29%,0%,39%,18%,10%,6%,0%,0%,0%,9%,0%,0%,12%,0%,0%,15%,0%,3%,2%,28%
